# Bioassay records deposited in PubChem by The Scripps Research Institute Molecular Screening Center.
# PLC-gamma1 inh = blocks human PLC-gamma1 enzyme activity; P19174; purified PLC-gamma1, fluorogenic substrate, fluorescence; inhibition, % at 12.2 µM; actives 0.84% (n = 370,000); AID 720700; in the data active = inhibition above about 9.5%
# ADAM10 inh = ADAM10 inhibition, QFRET primary screen; AID 720582; recombinant ADAM10, EDANS/DABCYL FRET peptide cleavage, 3 h; inhibition, % at 7 µM; actives 0.62% (n = 370,000);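 active = inhibition above a per-campaign cutoff equal to the mean of compounds falling between control-based bounds plus 3 SD, cut at about 20% in these data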;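 also: 0% = DMSO wells while the 100% control is not disclosed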
# ADAM17 inh = inhibitors of human ADAM17. actives 0.83% (n = 370,000). recombinant ADAM17, EDANS/DABCYL FRET peptide cleavage. AID 720648. inhibition, % at 6.95 µM;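 active = inhibition above the mean of compounds lying between control limits plus 3 SD, set per campaign, cut at about 8.5% in these data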;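 also: 0% = DMSO-only wells as the low control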
# Target sequence (P78536 215-824 limits assumed): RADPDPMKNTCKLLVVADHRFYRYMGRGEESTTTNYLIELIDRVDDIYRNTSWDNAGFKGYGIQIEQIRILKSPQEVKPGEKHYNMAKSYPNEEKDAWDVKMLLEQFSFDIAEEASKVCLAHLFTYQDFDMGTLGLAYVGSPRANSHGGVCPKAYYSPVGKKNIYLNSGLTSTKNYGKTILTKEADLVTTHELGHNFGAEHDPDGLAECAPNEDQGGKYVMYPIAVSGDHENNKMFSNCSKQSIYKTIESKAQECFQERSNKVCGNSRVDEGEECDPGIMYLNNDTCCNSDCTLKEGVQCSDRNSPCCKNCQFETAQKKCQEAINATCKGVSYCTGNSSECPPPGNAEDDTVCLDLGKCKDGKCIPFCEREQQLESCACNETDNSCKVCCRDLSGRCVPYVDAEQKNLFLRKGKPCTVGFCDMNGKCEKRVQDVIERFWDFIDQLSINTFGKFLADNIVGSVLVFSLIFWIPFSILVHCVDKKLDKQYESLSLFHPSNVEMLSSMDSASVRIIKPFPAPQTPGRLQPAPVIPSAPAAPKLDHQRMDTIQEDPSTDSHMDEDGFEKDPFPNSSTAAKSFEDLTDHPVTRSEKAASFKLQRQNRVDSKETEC
# proKLK7 act = activates the human kallikrein-7 zymogen | purified proKLK7, EDANS-DABCYL substrate fluorescence; 100% is mature enzyme control, 0% vehicle | P49862 | AID 652039 | actives 0.9% (n = 370,000) | activation, % at 7 µM;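 active = activation above the mean of all tested compounds plus 3 SD, computed per campaign excluding outliers beyond control limits, cut at about 13% in these data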
# PLC-beta3 inh = PLC-beta3 (human) inhibition, primary screen | Purified PLC-beta3, fluorogenic substrate, fluorescence | inhibition, % at 12.2 µM | actives 0.18% (n = 370,000) | AID 720704; in the data active = inhibition above about 11%;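 also: 0% = median of compound wells on plate and 100% = full blocker control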
# KLK7 act conf = proKLK7 activation, confirmation; shares compounds with proKLK7 act; purified proKLK7, EDANS-DABCYL substrate fluorescence; scaled: vehicle 0, mature enzyme 100; activation, % at 7 µM; actives 68% (n = 3,200); AID 686949;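 active = activation, as change over the incubation, above the mean of all tested compounds plus 3 SD, cut at about 13% in these data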
# EDANS interfere = optically interferes with EDANS-DABCYL signal, flagging KLK7 hits; shares compounds with proKLK7 act; EDANS-DABCYL substrate fluorescence interference, no enzyme, 4 h; solvent 0%, active enzyme control 100%; activation, % at 7 µM; actives 80% (n = 3,200); AID 686952;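 active = activation above the all-compound mean plus 3 SD, ignoring values outside control-based bounds, cut at about 4.8% in these data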;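 also: value is the 4 h activation minus the activation read at time zero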
# Numbers without * were called inactive; i = inactive; . = no result shown. Shown are actives, neighbours in structure and some others; about 2.9% of the full set was active somewhere.
SMILES,PLC-gamma1 inh,ADAM10 inh,ADAM17 inh,proKLK7 act,PLC-beta3 inh,KLK7 act conf,EDANS interfere
COc1ccc(-c2nnc(SCc3cc(C)ccc3C)n2N)cc1,1.0,1.8,-0.1,0.0,3.2,.,.
COc1ccc(-c2cnc3c(NC(C)=O)cc(-c4ccc(C(=O)NC5CC5)cc4)cn23)cc1OC,-75.7,-32.5,-8.8,-1.2,-95.0,.,.
Cc1cc(OCC(=O)N2CCN(c3ccccc3)CC2)c2c(C)cc(=O)oc2c1,-3.3,-5.4,-1.1,-0.1,-10.4,.,.
O/N=C/c1cc(Br)ccc1OCc1ccc(F)cc1,-3.4,12.9,4.4,-0.2,-1.7,.,.
COc1cc2c(cc1OC)-c1cc(OCCN3CCOCC3)nc(=O)n1CC2,i,i,i,77.1*,i,68.9*,63.6*
O=C(O)C1=NN(c2cc(Cl)c(S(=O)(=O)O)cc2Cl)C(=O)C1,14.8*,-7.2,-3.5,0.4,1.0,.,.
CCC(C(=O)Nc1cnccn1)c1ccccc1 (stereo not given),0.1,-3.5,-3.4,-0.1,2.1,.,.
Cc1cc(=O)oc2c3c(cc(OCC(=O)NC(C)C)c12)OC(C)(C)CC3,i,i,i,23.1*,i,47.1*,63.2*
Cc1ccc(S(=O)(=O)NNC(=O)C2CCN(S(=O)(=O)c3ccc(C)cc3)CC2)cc1,6.4,2.5,-5.4,0.1,-0.1,.,.
CCOC(=O)c1cc(C)[nH]c(=O)c1C#N,i,i,i,42.4*,i,65.5*,74.4*
CNS(=O)(=O)c1cccc(C(=O)OCc2cc(=O)oc3c(C)c(O)ccc23)c1,-259.3,-107.7,-44.0,265.3*,-391.2,602.7*,606.9*
Nc1ccc(-c2nc3cc(N)ccc3n2CCO)cc1,i,i,-393.6,67.6*,i,66.1*,69.2*
Cc1ccc(S(=O)(=O)NN2C(=O)c3ccccc3NC2c2ccccc2)cc1 (stereo not given),-174.4,-265.9,-84.3,17.2*,-202.1,3.9,4.9*
CN1CCO/C1=C(\C(Cl)=C(Cl)Cl)[N+](=O)[O-],-3.2,-1.1,2.2,0.3,1.9,.,.
COc1ccc(NC(=O)c2ccc(OCc3c(C)noc3C)c(OC)c2)cn1,0.1,-3.8,-6.0,-0.1,-6.5,.,.
CC(=O)NC1C(=O)N=C(SCC(=O)NC(C)c2ccccc2)NC1=O (stereo not given),1.9,7.3,2.0,0.2,-0.7,.,.
CCOc1ccc(CN2CCN(Cc3cccc4c3OCO4)CC2CCO)cc1 (stereo not given),7.4,-0.6,-3.6,-0.4,-2.0,.,.
CC1(C)CC(=O)c2cc(OCC(=O)O)ccc2O1,i,i,-338.6,13.8*,i,41.7*,48.1*
CCNC(=O)C(=O)N1CCC2(CC1)OCCN2S(=O)(=O)c1ccc(C)cc1,3.2,4.5,-2.1,-0.2,0.3,.,.
COc1ccc(CCNC(=O)c2cc(-c3ccccc3)on2)cc1OC,1.1,-10.8,-2.4,-0.1,2.1,.,.
CCOC(=O)C1=CN(C)C=C(C(=O)OCC)C1c1ccsc1,i,i,i,28.8*,i,-33.6,-28.0
Cc1oc2c(CN3CCOCC3)c(O)ccc2c(=O)c1-c1ccc(Br)cc1,-227.2,i,-153.7,11.4,-280.1,.,.
COc1cccc(C2C(C#N)=C(C)NC3=C2C(=O)CC(C)(C)C3)c1 (stereo not given),i,i,i,25.1*,i,17.6*,34.1*
COC(=O)C1=CN(C(C)C)C=C(C(=O)OC)C1c1cccc(OC)c1,i,i,i,38.6*,i,3.5,-4.5
O=C(CCCC(=O)N(CC(=O)NC1CCCCC1)Cc1ccco1)Nc1ccccn1,-1.1,1.8,-4.8,-0.2,-0.3,.,.
SMILES,PLC-gamma1 inh,ADAM10 inh,ADAM17 inh,proKLK7 act,PLC-beta3 inh,KLK7 act conf,EDANS interfere
COc1ccc2c(CN3CCCCC3)cc(=O)oc2c1,-108.2,i,-188.6,22.8*,-159.2,2.6,1.3
COC(=O)c1cc(S(=O)(=O)NCCc2ccc(Cl)cc2)c[nH]1,0.5,-5.9,-2.0,-0.3,-0.8,.,.
CC(C)C(=O)Nc1nc(-c2ccc(S(=O)(=O)N3CCOCC3)cc2)cs1,-14.7,-34.3,-12.2,0.3,-29.9,.,.
CC(=O)Nc1ccc(S(=O)(=O)N2CCN(C(=O)N3CCCCC3)CC2)cc1,4.1,-3.8,-0.9,0.0,0.1,.,.
NC(=S)c1cc2ccc(O)cc2oc1=O,i,i,i,23.8*,i,70.2*,73.2*
O=c1oc2cc(O)ccc2cc1-c1nc2ccccc2o1,i,i,i,108.3*,i,61.3*,73.0*
Cc1nn2c3ccccc3n(CCN3CCCCC3)c2nc1=O,-365.6,-275.3,-82.8,55.3*,i,8.2,11.8*
CNc1nc2sc3c(c2c(=O)n1C)CC(C)(C)SC3,-366.4,i,i,23.2*,-435.2,1.1,2.0
COc1cc(NS(=O)(=O)c2ccc(NC(=S)NC(=O)C3CCCC3)cc2)nc(OC)n1,1.0,9.8,-2.3,0.1,0.0,.,.
CC(=O)Nc1c(-c2ccc(C)cc2)nc2ncccn12,i,i,-305.6,10.2,i,.,.
COc1cc2c3nnc(-c4ccc(F)cc4)c-3cn(Cc3ccccc3)c2cc1OC,i,i,-219.8,29.2*,i,.,.
COc1ccc(-c2cc(-c3ccccc3)nc3ncnn23)cc1,i,i,i,15.2*,i,-51.7,-76.3
O=C(Cc1ccccc1)Nc1ccc2oc(-c3cccnc3)nc2c1,i,i,-162.5,22.5*,i,-9.9,-9.0
COc1cccc(C(C#N)N2N=C(C)CC2(C)C)c1O (stereo not given),12.0*,4.4,2.7,-0.8,-3.0,.,.
O=C(Nc1nc2ncccn2c1-c1ccc(F)c(F)c1)c1ccc(F)cc1,-218.2,-260.1,-80.7,10.0,-273.4,.,.
COc1cccc(C2Nc3ccc4ccccc4c3C3=C2C(=O)CC(C)(C)C3)c1OCC(=O)O (stereo not given),i,i,i,26.3*,i,10.7,5.4*
CCOc1ccc(-c2cc(C(=O)NCCCN3CCCC3)c3ccccc3n2)cc1,i,-375.3,-135.6,24.4*,i,-0.7,-5.2
CC[C@@]1(O)C(=O)OCc2c1cc1n(c2=O)Cc2cc3c(N)cccc3nc2-1,-106.7,-128.9,-26.8,26.8*,-145.8,78.2*,90.0*
